# Hits are enriched below; roughly 4% of the tested compounds scored in any of these assays.
# TROY signal inh: inhibitors of TROY-dependent NF-kB signaling. AID 1347056. Q293 LMP1-TROYcd NF-kB luciferase reporter, 4 h. 0.98% of 360,000 active. inhibition, % at 10 µM;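 active = compounds whose plate-normalised and pattern-corrected inhibition of the luciferase reporter signal at the single screening dose is 50% or more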
# HIF-2a inh: inhibitors of HIF-2a; 786-0 RCC cells HIF-2a reporter, luciferase luminescence, overnight; inhibition, % at 18.8 µM; 0.72% of 360,000 active;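 active = inhibition of the luminescence signal of 40% or more relative to plate controls, in a single-dose primary screen at 18.75 µM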
# KKLEB cytotox: CF airway cell cytotoxicity counter-screen. KKLEB CF airway cells viability, ATPlite luminescence, overnight; active compounds read low; cells stimulated with P. aeruginosa culture filtrate. activity change (cytotoxicity), % at 5 µM. 0.36% of 360,000 active. AID 602141;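 active = corrected activity change at or below -50% at 5 µM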
# CF NFkB inh: cystic fibrosis NF-kB activation inhibition. KKLEB NF-kB-GFP reporter, PAF-induced, GFP fluorescence overnight. inhibition, % at 5 µM. 0.86% of 360,000 active;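 active = at least 50% inhibition at 5 µM, scaled per plate between neutral and stimulator controls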;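 also: PAF is a Pseudomonas aeruginosa culture filtrate used as stimulus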
# Peg3 prom inh: reduces Peg3 promoter-driven luciferase expression in HeLa | HeLa PEG-Prom luciferase reporter, luminescence, overnight | inhibition, % at 20 µM | 1.7% of 360,000 active | AID 588405;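 active = inhibition of at least 50% at 20 µM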
# TWEAK-Fn14 inh: inhibitors of TWEAK-Fn14 interaction signaling | TWEAK-stimulated Fn14 reporter cells, luciferase luminescence, 8 h | inhibition, % at 10 µM | 2% of 360,000 active | AID 1159606; in the data active = inhibition above about 50%
# Numbers stand for hits; n = inactive; x = not tested or not shown.
SMILES,TROY signal inh,HIF-2a inh,KKLEB cytotox,CF NFkB inh,Peg3 prom inh,TWEAK-Fn14 inh
COc1ccccc1N1CCN(C(=O)c2ccc(N3CCCCS3(=O)=O)cc2)CC1,n,n,n,n,n,n
COc1cc(CNC(C)C23CC4CC(CC(C4)C2)C3)ccc1OCC(=O)NC(C)(C)C (configuration not stated),n,n,n,n,72.1,n
O=C(Nc1nc(-c2ccccc2)cs1)c1ccccc1NS(=O)(=O)c1ccc(F)cc1,n,n,n,n,n,88
CCCN(CC(=O)Nc1ccccc1C)C(=O)COc1c(C)cccc1C,n,n,n,n,n,n
O=C(Nc1ccccn1)c1cc(-c2cccnc2)nc2ccc(Br)cc12,n,n,n,n,56,n
O=C(COc1cccc(Cl)c1)Nc1nc(-c2ccc(S(=O)(=O)N3CCOCC3)cc2)cs1,n,n,n,n,n,57
C=CCC[C@@H](Cc1ccc(F)cc1)C(=O)OC[C@H](Cc1c[nH]c2ccccc12)NC(=O)[C@H](CC=C)CC(=O)N(CCO)Cc1ccccc1,n,n,n,n,64.4,59.7
COc1ccc(-c2nc(NC(=O)c3[nH]c(C)c(C(C)=O)c3C)sc2C)cc1,n,n,n,n,n,n
CCCCCCSc1ccc([C@@H]2[C@@H]3C(=O)N(C)C(=O)[C@@H]3[C@]3(C(=O)OC)CCCCN23)cc1OC,n,n,n,n,n,n
Cc1cc(C(=O)CSc2nnc(-c3ccco3)o2)c(C)n1CC1COc2ccccc2O1 (configuration not stated),x,n,n,n,n,85.5
CC1(C)CC(NC(=O)C2CCN(S(=O)(=O)c3ccc(Cl)c(C(F)(F)F)c3)CC2)CC(C)(C)N1,n,n,n,n,n,n
CC(C)(C)OC(=O)C[C@H]1C/C=C\C[C@H](CC(=O)NCCO)C(=O)N[C@@H](Cc2ccccc2)COC1=O,n,n,n,n,n,n
Oc1ccc(-c2nc3ccccc3nc2-c2ccccc2)cc1,n,n,n,n,n,n
COc1ccc(C(=O)N/N=C/c2ccc(OC)c(CN3CCCc4ccccc43)c2)cc1,n,n,n,n,n,57.7
COc1ccc(C(C)(NC(C)=O)c2nc(-c3cccc(NC(C)=O)c3)cs2)cc1 (configuration not stated),n,n,n,n,n,n
O=C(/C=C/c1ccccc1[N+](=O)[O-])c1ccccc1Br,n,n,n,n,95.8,n
O=C(Oc1c(CN2CCOCC2)cc(Cl)c2cccnc12)c1cccs1,n,n,n,n,n,n
COCCn1c(N)c(C(=O)NCC2CCCO2)c2nc3ccccc3nc21 (configuration not stated),n,n,n,n,n,n
COC(=O)c1sc(NC(=S)NC(=O)c2ccccc2F)nc1C,n,n,n,n,n,52
CCC1(CC)NC(=O)N(CC(=O)OCC(=O)Nc2ncc(Cl)cc2Cl)C1=O,n,n,n,n,n,n
NC(=O)c1ccc(-c2nnc(Nc3ccc(S(N)(=O)=O)cc3)c3ccccc23)cc1,n,n,n,n,n,n
O=c1c2c(nc3cc(-c4ccc(Cl)cc4)[nH]n13)CCS2,n,n,n,n,n,73.2
CC1(C)Cc2c(sc(NC(=O)c3ccc(C(=O)c4ccccc4)cc3)c2C#N)C(C)(C)N1,n,n,n,n,n,n
CC(=O)OCC(=O)C1(O)CCC2C3CCC4=CC(=O)CCC4(C)C3C(O)CC21C (configuration not stated),n,n,n,60.3,n,n
COc1ccc(C(=O)NCCCNC(=O)c2ccc(C)nc2)cc1,n,n,n,n,n,n
SMILES,TROY signal inh,HIF-2a inh,KKLEB cytotox,CF NFkB inh,Peg3 prom inh,TWEAK-Fn14 inh
COc1ccc(NC(=O)c2ccccc2)cc1NS(=O)(=O)c1ccc(F)cc1,n,n,n,n,n,n
O=C(CSc1nc2ccccc2c(=O)n1Cc1ccco1)c1ccccc1,n,n,n,n,n,51.5
COc1ccc(NC(=O)c2cnn(-c3ccccc3)c2C)cc1,n,n,n,n,n,50.2
CC(=O)N1CCc2cc(Br)cc(S(=O)(=O)NCCCN(C)Cc3ccccc3)c21,n,n,n,n,n,98.1
CC(=O)N1CCN(c2ccc(NCc3ccc(C)s3)cc2)CC1,n,n,n,n,n,n
C[C@]12c3[nH]c4ccccc4c3CCN1C(=O)C(CC(=O)NCC13CC4CC(CC(C4)C1)C3)C[C@@H]2C(=O)N1CCCCC1 (some centres not stated),n,n,n,n,n,n
Cc1ccc(/C(N)=N/OC(=O)CN(C)S(=O)(=O)c2ccc(C)cc2)cc1,n,n,n,n,n,n
CCc1ccc(/C=C(\C#N)C(=O)NC2CCS(=O)(=O)C2)cc1 (configuration not stated),n,n,n,n,n,n
CC(C)OCCCNC(=O)C(Cc1ccccc1)NS(=O)(=O)c1ccc2c(c1)CCC(=O)N2 (configuration not stated),n,n,n,n,n,n
COc1ccc(OC)c2c1C(=O)C(Cl)=C(Cl)C2=O,53.5,94.1,-54.5,89.6,107.0,93.6
O=C(C1CC(=O)N(c2ccc(Cl)cc2)C1)N1CCN(Cc2ccc3c(c2)OCO3)CC1 (configuration not stated),n,n,n,n,n,n
O=C(Nc1ccncc1)Nc1cccc(C(F)(F)F)c1,n,n,n,n,n,n
COc1cc(NS(=O)(=O)c2ccc(OC)c(OC)c2)cc(OC)c1,n,n,n,n,52.2,n
Cc1cc(N2CCN(Cc3nc(-c4ccc(Cl)cc4)oc3C)CC2)cc(C)n1,n,n,n,n,n,n
O=C(Nc1ccn(CCOC(=O)c2ccccc2)c(=O)n1)c1ccccc1,54,n,n,n,n,n
Cc1csc(NC(=O)c2cnc3ccccc3n2)n1,n,n,n,n,n,52
Cc1ccccc1S(=O)Cc1ccc(C(=O)N2CCN(C3CCCCC3)CC2)o1 (configuration not stated),n,n,n,n,n,n
O=C(N/C(=C/c1ccc(F)cc1)C(=O)N1CCOCC1)c1ccco1,n,n,n,n,n,n
CC(=O)c1c(C)[nH]c(C(=O)Nc2nc(-c3ccc(-c4ccccc4)cc3)cs2)c1C,n,n,n,78,103,98
Cn1cc(/C=C/c2cc[n+](C)cc2)c2cc(Cl)ccc21,n,n,n,n,51,n
Cc1cc(C)c(CN2CCN(C(=O)Cn3cnc(C(=O)Nc4ccc(C)c(C)c4)n3)CC2)c(C)c1,n,n,-69,n,86,n
COc1ccc2cc3cc(C(=O)N4CCCCCC4)oc3nc2c1,n,n,n,n,n,54.2
Cc1c(C(=O)N2CCCCC2)c(S(=O)(=O)N(C)Cc2ccccc2)c(C)n1C,n,n,n,n,n,n
CCOC(=O)C1=C(C)N=c2s/c(=C\c3ccc(O)c([N+](=O)[O-])c3)c(=O)n2C1c1ccccc1OC (configuration not stated),n,n,n,n,53,n
Cc1ccc(C(=O)OCC(=O)NC2CCCC(C)C2C)s1 (configuration not stated),n,n,n,n,n,n
CN(C(=O)c1cccc(NC(=O)Cc2ccc(NC(=O)C3CCCN(C(=O)CCc4ccccc4)C3)cc2)c1)C1CCC1 (configuration not stated),n,n,n,n,n,n
Cc1cccc2c1NC(=O)C2(c1ccc(O)cc1)c1ccc(O)cc1,n,n,n,n,n,n
CCNC(=O)c1cc2c(=O)n3cccc(C)c3nc2n(CCc2ccccc2)c1=N,n,n,n,n,n,n
